The values below come from the supplement of paper PMC10127200.

Counter-ions that a name gives are not always drawn.

In one assay the test system is DU145. The experiment in a line: Euclidean distance of Cell Painting phenotypic profile (signed KS, 77 features) to DMSO centroid (dimensionless distance); 5 or 10 uM (library dependent); higher = stronger phenotypic change vs DMSO (phenoactivity). As to conditions: 48 h. In short, it runs like this: (§1)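 Phenoactivity is defined as the Euclidean distance from a compound profile to the median vehicle profile. Each profile comprised 77 Harmony features, scored as signed Kolmogorov-Smirnov statistics versus same-plate vehicle wells, then plate-position corrected, correlation-weighted and replicate-averaged at the top dose. Five cancer lines and one healthy fibroblast line were exposed to library compounds for 48 h at 10 or 5 uM (0.1% DMSO final).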
`S=C(NCc1ccc2c(c1)OCO2)N1CCN(c2ncnc3c2oc2ccccc23)CC1` [Amuvatinib (MP-470)] had an Euclidean distance of 1.25.
On the same count and under the same terms, then `C=C1CC[C@@H]2[C@](C)(CO)[C@H](O)CC[C@@]2(C)[C@H]1C/C=C1\C=COC1=O` [Dehydroandrographolide], with 0.554.
The compound `C=CCN1CCCC1CNC(=O)c1cc2nn[nH]c2cc1OC` (stereo not drawn) [Alizapride HCl] had an Euclidean distance of 1.04.
Same read-out and setting: to `CC[C@H](Nc1ncnc2[nH]cnc12)c1nc2cccc(F)c2c(=O)n1-c1ccccc1` [CAL-101 (Idelalisib. GS-1101)] belongs 1.32; to `CO/N=C(\C(=O)N[C@@H]1C(=O)N2C(C(=O)O)=C(CSC(=O)c3ccco3)CS[C@H]12)c1csc(N)n1` [Ceftiofur], 0.719; to `CC[C@H](C)C(=O)O[C@H]1C[C@@H](C)C=C2C=C[C@H](C)[C@H](CC[C@@H]3C[C@@H](O)CC(=O)O3)[C@H]21` [Lovastatin], 0.903.
Still for that read-out and setting: then `Nc1c(CC(=O)O)cccc1C(=O)c1ccc(Br)cc1` [Bromfenac Sodium], with 0.957; and `O=c1c(-n2ccnn2)c[nH]n1-c1cc(N2CCOCC2)ncn1` [Molidustat (BAY 85-3934)], with 1.01; and `O=C(O)c1ccc(CN2CCC(CN[C@@H]3C[C@H]3c3ccccc3)CC2)cc1`, with 0.946.
In the case of `CN(C)Cc1ccc(-c2nc3cccc4c3n2CCNC4=O)cc1`, the Euclidean distance is 1.51.
For the compound `Cc1c(S(=O)(=O)O)oc2c1C(=O)C(=O)c1c-2ccc2c1CCCC2(C)C` [Tanshinone IIA sulfonate (sodium)], the Euclidean distance was 1.71.
Still for that read-out and setting: then `NC(=S)N/N=C/c1ncccc1N` [Triapine], with 3.67.
Turning to `OCC(O)CN1CCN(c2ccccc2)CC1` (stereo not drawn) [Dropropizine], the Euclidean distance is 1.39.
The same measure, in the same setting: then `CN(C)CCOC(c1ccccc1)c1ccccc1.Cn1c(=O)c2[nH]c(Cl)nc2n(C)c1=O` [Dimenhydrinate], with 1.72; and `CC(C)(S)[C@@H](N)C(=O)O` [Penicillamine], with 0.756; and `CN1CCC(COc2cnc(-c3cccc(Cn4nc(-c5cccc(C#N)c5)ccc4=O)c3)nc2)CC1`, with 2.96.
On the same count and under the same terms, then `C[C@@H](O)[C@H]1C(=O)N2C(C(=O)O)=C(SCCNC=N)C[C@H]12` [Imipenem], with 0.986; and `Oc1c2ccccc2c2c3c(cccc13)N=N2`, with 0.792.
`O=C(/C=C/C#Cc1cccc(NS(=O)(=O)c2ccccc2)c1)NO` [Oxamflatin] yielded an Euclidean distance of 2.81.
Same read-out and setting: to `CC(C)(CO)c1cc2cc(NC(=O)C3(c4ccc5c(c4)OC(F)(F)O5)CC3)c(F)cc2n1C[C@@H](O)CO` belongs 1.24.
For the compound `CCOc1nc2cccc(C(=O)O)c2n1Cc1ccc(-c2ccccc2-c2noc(=O)[nH]2)cc1` [Azilsartan], the Euclidean distance is 0.835.
For the compound `N#Cc1ccc(C2CCCc3cncn32)cc1` (stereo not drawn) [Fadrozole], the Euclidean distance turned out to be 0.93.
On the same count and under the same terms, then `O=c1cc(-c2ccc(O)cc2)oc2cc(O)cc(O)c12` [Apigenin], with 1.17; and `O=C1c2c(O)ccc(O)c2C(=O)c2c(NCCNCCO)ccc(NCCNCCO)c21` [Mitoxantrone HCl], with 3.24.
Same read-out and setting: then `CCCCOc1ccc(C(=O)CCN2CCCCC2)cc1` [Dyclonine HCl], with 1.42; and `O=C(O)/C=C/c1ccc(O)c(O)c1` [Caffeic Acid], with 1.61.
`Cn1c([N+](=O)[O-])cnc1COC(N)=O` [Ronidazole] yielded an Euclidean distance of 0.687.
The same measure, in the same setting: to `CC(NCCC(c1ccccc1)c1ccccc1)c1ccccc1` (stereo not drawn) [Fendiline hydrochloride] belongs 1.45.
`CCn1c(=O)c2c(nc(/C=C/c3ccc(OC)c(OC)c3)n2C)n(CC)c1=O` [Istradefylline] had an Euclidean distance of 0.734.
Same read-out and setting: then `C[C@H](NC(=O)Cc1cc(F)cc(F)c1)C(=O)N[C@H](C(=O)OC(C)(C)C)c1ccccc1`, with 1.11; and `CCOC(=O)[C@H](CCc1ccccc1)N[C@@H](C)C(=O)N1C(=O)N(C)C[C@H]1C(=O)O` [Imidapril HCl], with 0.965.
Still for that read-out and setting: then `CCC1=C(C)CN(C(=O)NCCc2ccc(S(=O)(=O)NC(=O)N[C@H]3CC[C@H](C)CC3)cc2)C1=O` [Glimepiride], with 0.621.
As to `Cc1nc(NC(=O)N2CCC[C@H]2C(N)=O)sc1-c1ccnc(C(C)(C)C(F)(F)F)c1` [Alpelisib (BYL719)], the Euclidean distance worked out at 1.3.
On to `CCCC(=O)[O-].[Na+]` [Sodium butyrate], for which the Euclidean distance stood at 1.17.
The same measure, in the same setting: to `Cc1cc2c(F)c(Oc3ncnn4cc(OC[C@@H](C)OC(=O)[C@H](C)N)c(C)c34)ccc2[nH]1` belongs 1.14.
Take `Cc1ccc([C@@H]2O[C@H](CO)[C@@H](O)[C@H](O)[C@H]2O)cc1Cc1ccc(-c2ccc(F)cc2)s1` [Canagliflozin hemihydrate]: the Euclidean distance was determined as 0.936.
On the same count and under the same terms, to `Cc1nc(-c2ccc(OCC(C)C)c(C#N)c2)sc1C(=O)O` [Febuxostat] belongs 0.667; to `Oc1ccc(Nc2nc(-c3ccc(Cl)cc3)cs2)cc1`, 1.54; to `Cc1c(-c2cnccn2)ssc1=S` [Oltipraz], 0.666.

In another assay the test system is FB. The assay is described as above. As to conditions: 48 h. In short, it runs like this: as §1
In turn, `S=C(NCc1ccc2c(c1)OCO2)N1CCN(c2ncnc3c2oc2ccccc23)CC1` [Amuvatinib (MP-470)] returned an Euclidean distance of 1.07.
Still for that read-out and setting: then `C=C1CC[C@@H]2[C@](C)(CO)[C@H](O)CC[C@@]2(C)[C@H]1C/C=C1\C=COC1=O` [Dehydroandrographolide], with 0.87; and `C=CCN1CCCC1CNC(=O)c1cc2nn[nH]c2cc1OC` (stereo not drawn) [Alizapride HCl], with 1.13.
Same read-out and setting: then `CC[C@H](Nc1ncnc2[nH]cnc12)c1nc2cccc(F)c2c(=O)n1-c1ccccc1` [CAL-101 (Idelalisib. GS-1101)], with 1.79.
Still for that read-out and setting: then `CO/N=C(\C(=O)N[C@@H]1C(=O)N2C(C(=O)O)=C(CSC(=O)c3ccco3)CS[C@H]12)c1csc(N)n1` [Ceftiofur], with 0.698; and `CC[C@H](C)C(=O)O[C@H]1C[C@@H](C)C=C2C=C[C@H](C)[C@H](CC[C@@H]3C[C@@H](O)CC(=O)O3)[C@H]21` [Lovastatin], with 2.
Consider `Nc1c(CC(=O)O)cccc1C(=O)c1ccc(Br)cc1` [Bromfenac Sodium], for which the Euclidean distance was found to be 1.42.
On the same count and under the same terms, then `O=c1c(-n2ccnn2)c[nH]n1-c1cc(N2CCOCC2)ncn1` [Molidustat (BAY 85-3934)], with 1.09; and `O=C(O)c1ccc(CN2CCC(CN[C@@H]3C[C@H]3c3ccccc3)CC2)cc1`, with 1.08; and `CN(C)Cc1ccc(-c2nc3cccc4c3n2CCNC4=O)cc1`, with 1.3.
The compound `Cc1c(S(=O)(=O)O)oc2c1C(=O)C(=O)c1c-2ccc2c1CCCC2(C)C` [Tanshinone IIA sulfonate (sodium)] gave an Euclidean distance of 1.05.
Turning to `NC(=S)N/N=C/c1ncccc1N` [Triapine], the Euclidean distance came to 3.09.
On the same count and under the same terms, then `OCC(O)CN1CCN(c2ccccc2)CC1` (stereo not drawn) [Dropropizine], with 1.1.
Consider `CN(C)CCOC(c1ccccc1)c1ccccc1.Cn1c(=O)c2[nH]c(Cl)nc2n(C)c1=O` [Dimenhydrinate], for which the Euclidean distance was found to be 1.28.
On the same count and under the same terms, to `CC(C)(S)[C@@H](N)C(=O)O` [Penicillamine] belongs 1.13; to `CN1CCC(COc2cnc(-c3cccc(Cn4nc(-c5cccc(C#N)c5)ccc4=O)c3)nc2)CC1`, 2.46.
Same read-out and setting: to `C[C@@H](O)[C@H]1C(=O)N2C(C(=O)O)=C(SCCNC=N)C[C@H]12` [Imipenem] belongs 0.737.
Turning to `Oc1c2ccccc2c2c3c(cccc13)N=N2`, the Euclidean distance came to 0.94.
For `O=C(/C=C/C#Cc1cccc(NS(=O)(=O)c2ccccc2)c1)NO` [Oxamflatin], the Euclidean distance came to 4.53.
For the compound `CC(C)(CO)c1cc2cc(NC(=O)C3(c4ccc5c(c4)OC(F)(F)O5)CC3)c(F)cc2n1C[C@@H](O)CO`, the Euclidean distance worked out at 2.93.
`CCOc1nc2cccc(C(=O)O)c2n1Cc1ccc(-c2ccccc2-c2noc(=O)[nH]2)cc1` [Azilsartan]: the Euclidean distance is 0.563.
In turn, `N#Cc1ccc(C2CCCc3cncn32)cc1` (stereo not drawn) [Fadrozole] came in with an Euclidean distance of 1.38.
Still for that read-out and setting: then `O=c1cc(-c2ccc(O)cc2)oc2cc(O)cc(O)c12` [Apigenin], with 1.39; and `O=C1c2c(O)ccc(O)c2C(=O)c2c(NCCNCCO)ccc(NCCNCCO)c21` [Mitoxantrone HCl], with 4.31; and `CCCCOc1ccc(C(=O)CCN2CCCCC2)cc1` [Dyclonine HCl], with 0.997.
Turning to `O=C(O)/C=C/c1ccc(O)c(O)c1` [Caffeic Acid], the Euclidean distance came to 0.961.
Still for that read-out and setting: to `Cn1c([N+](=O)[O-])cnc1COC(N)=O` [Ronidazole] belongs 1.01; to `CC(NCCC(c1ccccc1)c1ccccc1)c1ccccc1` (stereo not drawn) [Fendiline hydrochloride], 1.24; to `CCn1c(=O)c2c(nc(/C=C/c3ccc(OC)c(OC)c3)n2C)n(CC)c1=O` [Istradefylline], 1.18.
Take `C[C@H](NC(=O)Cc1cc(F)cc(F)c1)C(=O)N[C@H](C(=O)OC(C)(C)C)c1ccccc1`: the Euclidean distance came to 0.913.
`CCOC(=O)[C@H](CCc1ccccc1)N[C@@H](C)C(=O)N1C(=O)N(C)C[C@H]1C(=O)O` [Imidapril HCl] came in with an Euclidean distance of 1.1.
In turn, `CCC1=C(C)CN(C(=O)NCCc2ccc(S(=O)(=O)NC(=O)N[C@H]3CC[C@H](C)CC3)cc2)C1=O` [Glimepiride] gave an Euclidean distance of 0.992.
Same read-out and setting: then `Cc1nc(NC(=O)N2CCC[C@H]2C(N)=O)sc1-c1ccnc(C(C)(C)C(F)(F)F)c1` [Alpelisib (BYL719)], with 2.29; and `CCCC(=O)[O-].[Na+]` [Sodium butyrate], with 1.13; and `Cc1cc2c(F)c(Oc3ncnn4cc(OC[C@@H](C)OC(=O)[C@H](C)N)c(C)c34)ccc2[nH]1`, with 1.57.
In turn, `Cc1ccc([C@@H]2O[C@H](CO)[C@@H](O)[C@H](O)[C@H]2O)cc1Cc1ccc(-c2ccc(F)cc2)s1` [Canagliflozin hemihydrate] displayed an Euclidean distance of 1.44.
Still for that read-out and setting: then `Cc1nc(-c2ccc(OCC(C)C)c(C#N)c2)sc1C(=O)O` [Febuxostat], with 0.514; and `Oc1ccc(Nc2nc(-c3ccc(Cl)cc3)cs2)cc1`, with 2.15; and `Cc1c(-c2cnccn2)ssc1=S` [Oltipraz], with 0.877.
